Test results: PubChem BioAssay
The source made the active and inactive calls. Unless noted, no rule for the calls is given here.

Columns and labels:
[1] = compound effects on lung adenocarcinoma cell viability – A549, calcein-AM fluorescence, 48 h, basal, profiling panel (AID 1162); settings: higher = more signal; also: test concentration not given here
[2] = compound effects on differentiated 3T3-L1 adipocyte viability – cell-based, 3T3-L1 adipocytes, calcein-AM fluorescence, 48 h, basal, profiling panel (AID 1163); settings: 3T3-L1 adipocytes viability, higher = more signal; also: test concentration not given here
[3] = compound effects on hepatocellular carcinoma cell viability – HepG2, calcein-AM fluorescence, 48 h, basal, profiling panel (AID 1164); settings: higher = more signal; also: test concentration not given here
[4] = compound effects on multiple myeloma cell viability – MM1S, calcein-AM fluorescence, 48 h, basal, profiling panel (AID 1165); settings: higher = more signal;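 also: viability of MM1S multiple myeloma cells under basal unstimulated conditions; test concentration not given here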
[5] = calcein-AM signal in unstimulated myeloma cells – cell-based, calcein-AM fluorescence, 48 h, PK04 Diversity Set, profiling panel (AID 1166); settings: RPMI8226 myeloma viability, higher = more signal;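 also: cells grown under basal conditions without added stimulus; test concentration not given here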
[6] = JC-1 mitochondrial signal, unstimulated HepG2 cells – cell-based, JC-1 fluorescence, 24 h, 100 nL compound, profiling panel (AID 1167); settings: HepG2 mitochondrial potential, higher = more signal; also: test concentration not given here
[7] = JC-1 mitochondrial signal, unstimulated adipocytes – cell-based, JC-1 fluorescence, 3T3-L1 adipocytes, 24 h, 100 nL compound, profiling panel (AID 1168); settings: JC-1 mitochondrial fluorescence, higher = more signal, called active from +8 up or from −8 down; also: test concentration not given here
[8] = JC-1 mitochondrial signal, unstimulated myeloma cells – cell-based, JC-1 fluorescence, RPMI8226, 24 h, 100 nL compound, profiling panel (AID 1169); settings: JC-1 mitochondrial potential fluorescence, higher = more signal; also: test concentration not given here
[9] = JC-1 mitochondrial signal, unstimulated MM1S myeloma – cell-based, JC-1 fluorescence, 24 h, 100 nL compound, profiling panel (AID 1170); settings: MM1S mitochondrial potential, higher = more signal; also: test concentration not given here
[10] = resazurin metabolic signal in A549 cells – cell-based, resazurin fluorescence, 24 h, PK04 Diversity Set, profiling panel (AID 1171); settings: A549 viability, higher = more signal, called active from +8 up or from −8 down; also: test concentration not given here
[11] = resazurin metabolic signal in HepG2 cells – cell-based, resazurin fluorescence, 24 h, PK04 Diversity Set, profiling panel (AID 1172); settings: HepG2 viability, higher = more signal; also: test concentration not given here
[12] = budding yeast growth changes without added modifier – OD600, strain BY4716, 24 h, basal condition, primary screen (AID 1173); settings: S. cerevisiae BY4716 growth, OD600, 24 h; higher = more signal, called active from +8 up or from −8 down
[13] = viability profiling in MM1S myeloma cells – cell-based, resazurin fluorescence, basal, 24 h, PK04 Diversity Set, profiling panel (AID 1174); settings: higher = more signal, called active from +8 up or from −8 down; also: test concentration not given here
[14] = molecular target: Dihydroorotate dehydrogenase (quinone), mitochondrial (Plasmodium falciparum (isolate 3D7)) (UniProt Q08210); assay: inhibition of P. falciparum DHODH – biochemical, C-terminal His tag, absorbance 600 nm, primary screen (AID 1175); settings: PfDHODH enzyme, DCIP absorbance 600 nm; higher = more signal, called active from +8 up or from −8 down;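 also: recombinant parasite enzyme with a five histidine tag at its C terminus; test concentration not given here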
Dihydroorotate dehydrogenase (quinone), mitochondrial (Plasmodium falciparum (isolate 3D7)), sequence (Q08210 whole entry, looked up): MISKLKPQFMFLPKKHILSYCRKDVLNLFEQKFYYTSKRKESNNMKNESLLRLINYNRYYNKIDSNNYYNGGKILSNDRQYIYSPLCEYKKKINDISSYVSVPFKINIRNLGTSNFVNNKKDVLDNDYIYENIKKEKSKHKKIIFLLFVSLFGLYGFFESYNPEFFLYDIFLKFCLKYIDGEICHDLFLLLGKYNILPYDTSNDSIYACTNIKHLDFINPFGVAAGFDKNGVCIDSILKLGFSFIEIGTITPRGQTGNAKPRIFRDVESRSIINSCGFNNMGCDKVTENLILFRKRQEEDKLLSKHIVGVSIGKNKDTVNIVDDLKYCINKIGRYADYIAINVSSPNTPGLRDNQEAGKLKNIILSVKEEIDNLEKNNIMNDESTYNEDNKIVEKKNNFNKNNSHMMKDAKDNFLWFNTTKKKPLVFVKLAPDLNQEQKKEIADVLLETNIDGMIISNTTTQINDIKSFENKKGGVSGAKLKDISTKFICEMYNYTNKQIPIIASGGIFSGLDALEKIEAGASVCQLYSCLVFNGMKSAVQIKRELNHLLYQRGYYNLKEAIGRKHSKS

[15] = inhibition of PAO1 biofilm formation – strain PAO1, LB-PBS medium, absorbance 600 nm, primary screen (AID 1176); also: test concentration not given here; settings: P. aeruginosa PAO1 growth/biofilm, A600, 12 h; higher = more signal
[16] = growth modulation of vineyard yeast isolate – strain RM11-1a, OD600, basal, 24 h, primary screen (AID 1177);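 also: cultures grown under basal conditions with no added stressor; test concentration not given here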; settings: S. cerevisiae RM11-1a growth, OD600, 24 h; higher = more signal, called active from +8 up or from −8 down
[17] = growth of efflux-deficient E. coli DRC39 – strain DRC39, OD650, 24 h, E. coli filamentation inducers, primary screen (AID 1178);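 also: growth measured as culture turbidity by optical density at 650 nm; test concentration not given here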; settings: E. coli DRC39 acrAB, higher = more signal, called active from +8 up or from −8 down
[18] = growth of efflux-deficient E. coli DRC39 – strain DRC39, OD650, 48 h, E. coli filamentation inducers, primary screen (AID 1179);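 also: screen aims at cell division blockers that make cells filament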; settings: E. coli DRC39 delta-acrAB growth, higher = more signal, called active from +8 up or from −8 down
[19] = viability profiling in RPMI8226 myeloma cells – cell-based, resazurin fluorescence, basal, 24 h, PK04 Diversity Set, profiling panel (AID 1180); settings: higher = more signal;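 also: RPMI8826 multiple myeloma cell line at 5000 cells per well; test concentration not given here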
[20] = molecular target: E3 ubiquitin-protein ligase XIAP (Homo sapiens) (UniProt P98170); assay: small molecules binding XIAP protein – biophysical, small-molecule microarray, fluorescence 635 nm, primary screen (AID 1181); settings: higher = more signal;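 also: score merges 667 nm emission and signal to noise over triplicate slides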
E3 ubiquitin-protein ligase XIAP (Homo sapiens), sequence (P98170 whole entry, looked up): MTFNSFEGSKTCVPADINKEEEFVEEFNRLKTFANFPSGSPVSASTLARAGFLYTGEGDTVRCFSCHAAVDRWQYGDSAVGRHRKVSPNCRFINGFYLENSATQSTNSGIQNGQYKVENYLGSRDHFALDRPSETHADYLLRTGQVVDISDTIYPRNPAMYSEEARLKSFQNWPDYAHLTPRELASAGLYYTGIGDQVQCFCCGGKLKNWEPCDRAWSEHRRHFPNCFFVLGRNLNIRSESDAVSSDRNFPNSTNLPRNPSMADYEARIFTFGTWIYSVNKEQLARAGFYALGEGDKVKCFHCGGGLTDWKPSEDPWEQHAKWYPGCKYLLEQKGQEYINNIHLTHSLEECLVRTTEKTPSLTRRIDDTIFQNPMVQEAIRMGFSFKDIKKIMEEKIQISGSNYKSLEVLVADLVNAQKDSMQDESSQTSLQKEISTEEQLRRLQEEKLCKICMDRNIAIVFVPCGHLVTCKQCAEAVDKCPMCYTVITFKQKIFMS

| SMILES | z-score [1] | z-score [2] | z-score [3] | z-score [4] | z-score [5] | z-score [6] | z-score [7] | z-score [8] | z-score [9] | z-score [10] | z-score [11] | z-score [12] | z-score [13] | composite z-score [14] | z-score [15] | z-score [16] | z-score [17] | z-score [18] | z-score [19] | composite z-score [20] |
| --- | --- | --- | --- | --- | --- | --- | --- | --- | --- | --- | --- | --- | --- | --- | --- | --- | --- | --- | --- | --- |
| CC(CCC(=O)OC[C@H]1O[C@H](C#Cc2ccccc2)C=C[C@@H]1Oc1ccc(C)cc1)=NO[C@H](C)c1cn([C@@H]2COC[C@H]2O)nn1 | 1.28 | 0.0119 | 0.669 | -1.57 | -2 | -0.662 | -4.6e-05 (inactive) | -0.072 | -1.1 | -1.25 (inactive) | -0.458 | -0.174 (inactive) | -1.7 (inactive) | -2.12 (inactive) | 1.12 (inactive) | -2.02 (inactive) | -0.698 (inactive) | -0.651 (inactive) | -0.474 | -0.0793 |
| CC(CCC(=O)OC[C@H]1O[C@H](C#Cc2ccccc2)C=C[C@@H]1Oc1ccc(C)cc1)=NOC[C@@H](C)[C@H](OCc1ccccc1)C(C)C | -0.284 | 0.0487 | -0.489 | -1.44 | 0.164 | -0.043 | -1.77 (inactive) | 1.06 | -0.327 | 0.865 (inactive) | 0.38 | 0.513 (inactive) | 0.258 (inactive) | 0.615 (inactive) | -0.503 (inactive) | -0.222 (inactive) | 0.0786 (inactive) | -0.931 (inactive) | 0.306 | -0.227 |
| COc1ccc(-c2cnnc(CCCn3ccnc3-c3ccccc3)n2)cc1 | -0.98 | 1.02 | -1.28 | -1.82 | -2.55 | -1.5 | -0.876 (inactive) | -0.87 | -0.543 | -3.49 (inactive) | -1.18 | -0.72 (inactive) | -0.891 (inactive) | 0.552 (inactive) | 1.17 (inactive) | -0.252 (inactive) | -0.867 (inactive) | -0.634 (inactive) | -1.38 | -0.0143 |
| CCCNC(=O)OC[C@H]1O[C@H](CCON=C[C@@H](C)[C@H](OCc2ccccc2)C(C)C)C=C[C@@H]1Oc1ccc(OC)cc1 | 0.544 | -0.0223 | 1.72 | 0.0415 | -0.0657 | 0.479 | 0.024 (inactive) | 0.499 | -0.627 | 0.743 (inactive) | -0.208 | -0.682 (inactive) | -2.5 (inactive) | -1.78 (inactive) | -0.242 (inactive) | -2.27 (inactive) | 0.0465 (inactive) | 0.428 (inactive) | -0.58 | -0.357 |
| CC(=O)OC[C@H]1O[C@@H](ON=C2[C@H]3CCn4c(=O)n(-c5ccccc5)c(=O)n4[C@H]3[C@H](O)[C@@H]3O[C@H]23)[C@H](OC(C)=O)[C@@H](OC(C)=O)[C@@H]1OC(C)=O | -0.0311 | -1.14 | 0.707 | -0.0928 | -0.105 | -0.506 | -0.0849 (inactive) | -0.0535 | -0.64 | -0.713 (inactive) | -0.779 | -0.499 (inactive) | -0.718 (inactive) | -1.44 (inactive) | -0.443 (inactive) | -0.184 (inactive) | 0.435 (inactive) | 0.381 (inactive) | -1.1 | -0.174 |
| CON(C)C(=O)c1nnc2c(n1)[nH]c1ccccc12 | -0.681 | 0.764 | 0.429 | -0.342 | -0.0375 | -0.88 | 0.471 (inactive) | -0.886 | 0.0753 | 0.447 (inactive) | -0.244 | 0.304 (inactive) | 0.322 (inactive) | -0.306 (inactive) | 0.131 (inactive) | -0.915 (inactive) | 0.593 (inactive) | 0.572 (inactive) | 0.492 | 0.273 |
| Cc1ccc(S(=O)(=O)N[C@@H]2COC(=O)CC=C[C@@H](C)[C@H](NS(=O)(=O)c3ccc(C)cc3)COC(=O)[C@H](C)NC(=O)CC=C[C@H]2C)cc1 | 0.697 | -0.0454 | 0.428 | -0.987 | 0.158 | 0.209 | 0.099 (inactive) | 0.389 | 1.03 | -0.395 (inactive) | -0.286 | -0.547 (inactive) | 0.341 (inactive) | 0.576 (inactive) | -0.143 (inactive) | -0.188 (inactive) | 0.983 (inactive) | 0.0462 (inactive) | -0.24 | -0.227 |
| CCOC(=O)[C@H](Cc1ccccc1)NC(=O)CCC1CC(OC(=O)NCc2ccc3c(c2)OCO3)CC2(CCCC(COC(=O)NCCOC)O2)O1 (stereo not given in full) | 0.58 | -0.182 | -0.971 | 1.05 | -1.56 | 0.724 | -0.844 (inactive) | -0.817 | -1.37 | 0.32 (inactive) | 0.0491 | -0.914 (inactive) | 0.808 (inactive) | -2.56 (inactive) | -0.871 (inactive) | 0.0059 (inactive) | -0.477 (inactive) | 0.525 (inactive) | -0.0023 | 0.0374 |
| CO[C@H]1C[C@@H]2C[C@H](O)CC(CC(=O)O[C@@H](C=CCC(C)C)C[C@@H]3CC[C@H](C)[C@@H](C1)O3)O2 | 0.366 | 0.128 | 0.341 | 0.283 | 0.624 | -0.427 | -0.975 (inactive) | 0.392 | -0.49 | -0.0031 (inactive) | -0.37 | -1.47 (inactive) | -0.0942 (inactive) | -0.928 (inactive) | -0.139 (inactive) | -1.65 (inactive) | -0.033 (inactive) | -0.394 (inactive) | -0.384 | 0.0256 |
| CC(C)(C)N1C(=O)[C@H]2[C@H]3[C@H](O)[C@H](O)CC(=NOC[C@@H](O)COCc4ccco4)[C@@H]3CC[C@H]2C1=O | -0.535 | 0.935 | -0.274 | 0.268 | -1.63 | -1.12 | -0.243 (inactive) | 0.431 | 0.325 | -0.0978 (inactive) | -0.28 | 0.382 (inactive) | 0.0017 (inactive) | -0.0796 (inactive) | 0.213 (inactive) | -0.0396 (inactive) | -0.323 (inactive) | -0.253 (inactive) | 0.589 | -0.173 |
| C#CCCCON=C1C[C@@H](O)[C@@H](O)[C@@H]2[C@@H]3C(=O)N(C[C@@H]4CCCO4)C(=O)[C@@H]3CC[C@H]12 | -0.549 | -0.614 | -1.28 | 0.266 | 0.0556 | -0.241 | -0.792 (inactive) | 0.489 | -0.149 | 0.019 (inactive) | -0.344 | 0.767 (inactive) | -0.448 (inactive) | 0.347 (inactive) | 0.0001 (inactive) | 0.364 (inactive) | -0.145 (inactive) | 0.212 (inactive) | -0.179 | -0.122 |
| CCOC(=O)CCN1C(=O)[C@H]2[C@H]3[C@H](O)[C@H](O)CC(=NOCC=C(C)CCC=C(C)C)[C@@H]3CC[C@H]2C1=O | -0.0606 | -0.218 | -0.124 | 0.232 | -0.0685 | -0.651 | -0.204 (inactive) | -0.225 | -0.251 | -0.23 (inactive) | 0.046 | 0.448 (inactive) | -0.836 (inactive) | 0.69 (inactive) | 0.176 (inactive) | -0.839 (inactive) | -1.15 (inactive) | -0.209 (inactive) | -0.871 | 0.175 |
| C#CCCCON=C1[C@H]2CCn3c(=O)n([C@@H](CC)c4ccccc4)c(=O)n3[C@H]2[C@H](O)[C@@H]2O[C@H]12 | 0.0523 | 0.44 | -0.129 | -1.77 | -0.0952 | -0.696 | 0.123 (inactive) | -0.547 | -0.662 | 0.43 (inactive) | -0.14 | -0.971 (inactive) | -0.813 (inactive) | 0.147 (inactive) | -0.531 (inactive) | -0.771 (inactive) | -0.529 (inactive) | -0.567 (inactive) | -0.751 | -0.181 |
